According to PubChem BioAssay (NCI):
The panel holds about 83,000 compounds, 20% with a hit somewhere; the sample as a whole holds those more often.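 The endpoint reported here, percent growth, reads 100 for growth as untreated, 0 for no net growth and -100 for all cells dead.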 A number with no mark means an inactive call. Calls of active or inactive are those of the source.

Test system: HCT-15 colon
Assay: NCI-60 one-dose screen, 48 h (100 = growth as untreated, 0 = no growth, -100 = all killed)
Conditions: 10 µM unless noted
Method: Growth inhibition of the HCT-15 human tumor cell line is measured as a screen for anti-cancer activity. Cells are grown in 96 well plates and exposed to the test compound for 48 hours. Compounds are tested at a single concentration, which is 10^-5 M for most compounds. The reported endpoint is percent growth (GI% or GIPRCNT), where numbers from 0 - 100% represent growth inhibition, and numbers from -100% - 0 represent cell death. For example, a value of 40 represents 60% growth inhibition. A value of 0 means no net growth occurred over the course of the experiment. A value of -40 indicates 40% of cells at the beginning of the experiment died by the end of the experiment. A value of -100 means all cells are dead at the end of the experiment.
NCI-60 Human Tumor Cell Lines Screen was performed using the standard one-dose NCI protocol, which is described in more detail at https://dtp.cancer.gov/discovery_development/nci-60/default.htm.
Compounds with GIPRCNT values below 10 were considered active. Activity score was based on GIPRCNT using the following formula: […]
Score is 0 for GIPRCNT values of 100 or above, 50 for GIPRCNT values of 0, and 100 for GIPRCNT values of -100.

Row | Structure (SMILES) | growth
1 | CC1=C(C)C(=O)C(Nc2cccc(C)c2)=C(Br)C1=O | 98.4%
2 | CCOC(=O)Nc1ccc2c(ccn2C(=O)c2cccc(F)c2)c1 | 29%
3 | O=C(Nc1ccccc1)Nc1nc2ccc([N+](=O)[O-])cc2[nH]1 | 40.9%
4 | COC(=O)[C@@H](Cc1c[nH]c2ccccc12)NC(=O)CCCCOc1cc(O)c2c(=O)cc(-c3ccccc3)oc2c1 | 80.8%
5 | Cc1c(C(=O)/C=C/c2ccc(Cl)cc2)nnn1-c1ccc2oc(=O)ccc2c1 | 87.3%
6 | CCCc1cc2cc(-n3nc(CC)c4c3CC(C)(C)CC4=O)cc(NC3CCC(O)CC3)c2c(=O)[nH]1 (stereo not given) | 17%
7 | CN(C)S(=O)(=O)c1ccc(-c2nc(C(Cl)Cl)nc3cc(-c4ccc(F)cc4)nn23)cc1 | -35.7% (active)
8 | C=C(C)[C@@H]1CC[C@]2(C(=O)N3CCN(C)CC3)CC[C@]3(C)[C@H](CC[C@@H]4[C@@]5(C)CC[C@H](OP(=O)(OCC)OCC)C(C)(C)[C@@H]5CC[C@]43C)[C@@H]12 | 60.2%
9 | O=C(/C=C/c1cccc(C(F)(F)F)c1)Nc1cccc(C(F)(F)F)c1 | 14.9%
10 | CCOC(=O)C1=C(C)NC(C)=C(C(=O)OCc2ccccc2)C1c1cccc(C#N)c1 (stereo not given) | 23%
11 | Cc1ccc2c(n1)C(=O)C(Cl)=C(Nc1ccc(C)c(C)c1)C2=O | 23.6%
12 | CC(C)Sc1nc(-c2ccccc2)c(C#N)c(N2CCOCC2)n1 | 80.2%
13 | COCCOc1ccc2ncc(C#Cc3cncc(C(=O)Nc4ccc(CN5CCN(C)CC5)c(C(F)(F)F)c4)c3)n2n1 | 0.122% (active)
14 | C#C[C@]1(O)CC[C@H]2[C@@H]3CC=C4c5sc(NCc6ccccc6)nc5CC[C@]4(C)[C@H]3CC[C@@]21C | 8.8% (active)
15 | Cn1cc(-c2nn3cc(-c4ccncc4)nc3s2)c2cc(Br)ccc21 | 18%
16 | Cc1csc(/N=C(N)/N=C(\N)c2cccnc2)n1 | 42.7%
17 | C#CCOc1ccccc1/C=N/Nc1nc(-c2ccc(Cl)cc2)cs1 | 104%
18 | O=C1[C@@H]2Cc3c([nH]c4ccccc34)[C@@H](c3ccc(Cl)cc3)N2C(=O)CN1C1CCN(Cc2c(F)cccc2F)CC1 | 24.3%
19 | Cc1cccc(N2CCN(C3=C(Cl)C(=O)c4ncccc4C3=O)CC2)c1 | 24.8%
20 | CC1(C)CC[C@]23CC[C@]4(C)[C@H](CC[C@@H]5[C@@]6(C)CC[C@H](N)C(C)(C)[C@@H]6CC[C@]54C)[C@H]2[C@H]1OC3 | -52.2% (active)

Row | Structure (SMILES) | growth
21 | C#Cc1nc(/C=C\CCCCCCC(=O)NO)cs1 | 65.6%
22 | O=C(Nc1ccc(Cl)c(C(F)(F)F)c1)Nc1ccc2oc(=O)ccc2c1 | 16.6%
23 | Brc1cc(-c2cc(-c3ccc4c(c3)OC=CO4)[nH]n2)cs1 | 51%
24 | C#CCOc1cccc(-c2nc(N)nc(Nc3ccccc3SSc3ccccc3Nc3nc(N)nc(-c4cccc(OCC#C)c4)n3)n2)c1 | 28.6%
25 | O=C1[C@H]2Cc3c([nH]c4ccccc34)[C@H](c3ccc(Cl)cc3)N2C(=O)CN1C1CCN(CC2CCCCC2)CC1 | 28.6%
26 | C=CCSC1=NC2C(N(CC)C(=O)N2CC)N1/N=C/C=C/c1ccccc1OC (stereo not given) | 50.8%
27 | Clc1ccc(CSc2nnc(-c3ccc(Cl)cc3)n2-c2ccccc2)cc1 | 93.3%
28 | CCC(=C(c1ccc(OCCN2CCCCCC2)cc1)c1ccc(OCCN2CCCCCC2)cc1)c1ccc(Cl)cc1 | -58.9% (active)
29 | Cn1c2nc3ccccc3c-2cc2ccccc21 | 25%
30 | COc1ccc(/C(=N\NC(N)=S)c2ccc(Cl)cc2)cc1OC | 16%
31 | O=C(/C=C/C=C/c1csc(Br)n1)NO | 94.5%
32 | COc1ccccc1Cn1cc(C#N)c(N)c1C(=O)c1ccc(Br)cc1 | 86.6%
33 | CCOc1cccc(/C(N)=N/C(N)=N/c2nc3ccccc3s2)c1 | 49.9%
34 | Cc1ccc(S(=O)(=O)NCCCNc2nccc(-c3[nH]c(-c4ccccc4)nc3-c3ccc(F)c(O)c3)n2)cc1 | 76%
35 | c1ccc(-c2cn3c(-c4c[nH]c5ccccc45)csc3n2)cc1 | 85.6%
36 | O=C(CCCCCCN1CC(=O)N2[C@@H](c3ccccc3Br)c3[nH]c4ccccc4c3C[C@H]2C1=O)NO | 90.2%
37 | Cc1cc(Br)ccc1-n1cc(C#N)c(N)c1C(=O)c1ccc(Br)cc1 | 97.6%
38 | COc1ccc(-c2cnc(NC(=O)CCCCCCNC(=O)C(O)(O)C(F)(F)F)s2)cc1 | 4.2% (active)
39 | CN1CCN(Cc2ccc(NC(=O)c3cncc(C#Cc4cnc5ccc(N6CCOCC6)nn45)c3)cc2C(F)(F)F)CC1 | -53.9% (active)
40 | C#CCN(C)CCCOc1ccc(NC(=O)CCCCCCCCC(=O)NO)cc1Cl | 75%
